PubChem BioAssay (NCI)
Compounds without any hit were thinned out: in the full panel of roughly 83,000, 20% have a hit.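 Values shown are percent growth following 48 h exposure of cells in 96-well plates to a single concentration of compound; below 10 was considered active.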

What was measured:
Assay in all cases: NCI-60 one-dose screen, 48 h (100 = growth as untreated, 0 = no growth, -100 = all killed)
Details in all cases: 10 µM unless noted
[1] = system: NCI-H23 lung
[2] = system: NCI-H226 lung
[3] = system: NCI-H322M lung
[4] = system: HOP-62 NSCLC
[5] = system: NCI-H460 lung
[6] = system: HOP-92 NSCLC
[7] = system: NCI-H522 lung
[8] = system: A549/ATCC NSCLC
[9] = system: 786-0 renal
[10] = system: COLO 205 colon
[11] = system: DU-145 prostate
[12] = system: K-562 leukemia
[13] = system: MALME-3M melanoma
[14] = system: MDA-MB-231 breast
[15] = system: RXF 393 renal
[16] = system: SF-268 CNS
[17] = system: SF-295 CNS
[18] = system: SF-539 CNS
[19] = system: UACC-257 melanoma
[20] = system: M14 melanoma

Measured: growth

Cn1/c(=N\N=C\c2ccccc2OCCO)sc2ccccc21
inactive: [1] 101% | [2] 88.3% | [3] 80.7% | [4] 106% | [5] 101% | [6] 82.5% | [7] 90% | [8] 102% | [9] 115% | [10] 91% | [11] 109% | [12] 76.7% | [13] 80.2% | [14] 72.1% | [15] 102% | [16] 94.1% | [17] 94% | [18] 92.9% | [19] 121% | [20] 103%

CC(=O)O[C@H]1CC[C@]2(C)C3=C(C(=O)C[C@H]2C1(C)C)[C@]1(C)CC[C@H]([C@H](C)CCC(=O)O)[C@@]1(C)CC3=O
inactive: [1] 98.3% | [2] 107% | [3] 105% | [4] 95.4% | [5] 89.8% | [6] 107% | [7] 81.8% | [8] 101% | [9] 107% | [10] 103% | [11] 108% | [12] 86.8% | [13] 98.1% | [14] 107% | [15] 110% | [16] 111% | [17] 96.4% | [18] 96.2% | [19] 113% | [20] 99.3%

COC(CCCl)c1ccc(Cl)cc1 (stereo not given)
inactive: [1] 107% | [2] 101% | [3] 97.5% | [4] 114% | [5] 107% | [6] 121% | [7] 74.6% | [8] 95.4% | [9] 100% | [10] 111% | [11] 111% | [12] 89% | [13] 98.9% | [14] 119% | [15] 113% | [16] 110% | [17] 112% | [18] 101% | [19] 78% | [20] 101%

CN(C)c1ccc2c(N(C)C)cc(N(C)C)nc2c1
inactive: [1] 97.5% | [2] 83.2% | [3] 64.9% | [4] 82.1% | [5] 82.7% | [6] 69.8% | [7] 79.3% | [8] 98.5% | [9] 94.8% | [10] 65% | [11] 93% | [12] 64.4% | [13] 98.4% | [14] 64.2% | [15] 97.7% | [16] 91.6% | [17] 65.9% | [18] 84.9% | [19] 122% | [20] 81.7%

CC(=O)c1ccc(C)cc1
inactive: [1] 104% | [2] 102% | [3] 90% | [4] 107% | [5] 106% | [6] 88.3% | [7] 103% | [8] 114% | [9] 120% | [10] 116% | [11] 114% | [12] 114% | [13] 90.8% | [14] 114% | [15] 97.6% | [16] 107% | [17] 109% | [18] 114% | [19] 92% | [20] 107%

COc1ccc(/C=N/NC(=O)COCC(=O)N/N=C/c2ccc(OC)cc2)cc1
inactive: [1] 107% | [2] 99.5% | [3] 113% | [4] 117% | [5] 107% | [6] 92.5% | [7] 107% | [8] 98.3% | [9] 106% | [10] 111% | [11] 113% | [12] 102% | [13] 115% | [14] 98.4% | [15] 104% | [16] 110% | [17] 97.1% | [18] 100% | [19] 96.6% | [20] 115%

COc1ccc(C(=O)/C(=N/Nc2ccccc2)c2ccc(OC)cc2)cc1
inactive: [1] 89% | [2] 94.2% | [3] 103% | [4] 102% | [5] 94.1% | [6] 82.1% | [7] 79.3% | [8] 85.4% | [9] 94.2% | [10] 99.9% | [11] 115% | [12] 92.8% | [13] 109% | [14] 82.7% | [15] 92.4% | [16] 101% | [17] 101% | [18] 95.9% | [19] 111% | [20] 102%

CC(C)Sc1ncnc2nc[nH]c12
inactive: [1] 114% | [2] 102% | [3] 122% | [4] 105% | [5] 99.4% | [6] 91.7% | [7] 109% | [8] 91.6% | [9] 101% | [10] 96.8% | [11] 121% | [12] 113% | [13] 109% | [14] 105% | [15] 93% | [16] 121% | [17] 107% | [18] 100% | [19] 91.7% | [20] 105%
